# Hits are enriched below; roughly 9.9% of the tested compounds scored in any of these assays.
# MCF10A rereplic = inducers of DNA re-replication in MCF 10A breast cells; MCF 10A DNA re-replication, Hoechst nuclear intensity, 48 h; Potency, µM (highest dose often 46.1 µM), without a hit: at the highest dose activity, positive = re-replication, usual class: activators; 2.9% of 350,000 active; note: potency is the fitted concentration of half-maximal effect; % of control where 0% means no effect; nearly all actives have a fitted effect of over 50% in size
# KB-V1 MDR tox = KB-V1 MDR subline cytotoxicity. KB-V1 MDR cells viability, CellTiter-Glo, 72 h. Potency, µM (series often up to 46.1 µM), usual class: cytotoxic. 3.4% of 400,000 active; note: potency is the fitted concentration of half-maximal effect; % is set by controls: 0 for no effect and ±100 for the full control effect; nearly all actives have a fitted effect of over 60% in size
#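 Potencies derive from concentration-effect curves fitted to normalized luminescence (CellTiter-Glo) of KB-V1 cells treated for 72 h at 37 degrees C in phenol-red-free DMEM containing 10% FBS.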
# SW480 rereplic = induces DNA re-replication in SW480 colon adenocarcinoma cells | SW480 DNA re-replication, Hoechst DNA content imaging, 48 h | Potency, µM (top dose mostly 46.1 µM), inactives show top-dose re-replication activation, hits mostly activators | 1.8% of 340,000 active | AID 624297; note: potency is the fitted concentration of half-maximal effect; % of control where 0% means no effect; nearly all actives have a fitted effect of over 55% in size
#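 Image-based read-out: total Hoechst fluorescence of nuclei (405 nm excitation, 500-530 nm emission), with hits raising the fraction of high-intensity nuclei. SW480 colon cells incubated 48 hr with compounds at 37 C.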
# KB-3-1 cytotox = kills parental KB-3-1 adenocarcinoma cells. 1.4% of 400,000 active. Potency, µM (top dose mostly 46.1 µM), usual class: cytotoxic. KB-3-1 viability, CellTiter-Glo ATP luminescence, 72 h; note: potency is the fitted concentration of half-maximal effect; % is set by controls: 0 for no effect and ±100 for the full control effect; nearly all actives have a fitted effect of over 60% in size
#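 Luminescent ATP read-out (CellTiter-Glo) measures survival of drug-naive KB-3-1 cells after 72 h compound exposure at 37 °C. Titration series was screened from lowest to highest concentration, with DMSO vehicle plates as background controls.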
# IL1B secr inh = inflammasome signaling inhibition, IL-1 beta readout | THP-1 LPS/ATP IL-1B secretion, AlphaLISA, 16 h; stronger effect = lower value | activity change, % at 57.5 µM | 4.7% of 360,000 active | AID 743279; in the data active = activity change below about -50%; inconclusive = mostly about -30% to -49%; note: % is set by controls: 0 for no effect and ±100 for the full control effect
#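 Secreted IL-1B measured by AlphaLISA bead assay after 16 h compound exposure of THP-1 cells; compounds (final up to 57.5 uM) added 1 h before LPS (250 ng/mL) and ATP (1.25 mM) stimulation; lower signal means less secretion.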
# * marks the source's active call; other numbers are inactive results; i = inactive; ? = inconclusive; / = not tested or not shown; [ ] = dose if it differs, or a comment. Unless noted, calls come from the whole dose curve; as a rule, active = well fitted curve in the direction sought with a large enough effect; inconclusive = small, poorly fitted or top-dose-only effect, or another doubt; inactive = no such curve, though single readings can be large; an effect the other way counts as inactive or inconclusive.
SMILES,MCF10A rereplic,KB-V1 MDR tox,SW480 rereplic,KB-3-1 cytotox,IL1B secr inh
Cc1ccc([C@@H]2C[C@H]3[C@@H](CN2S(=O)(=O)c2ccc(C)cc2)C(=O)C[C@@H](c2ccccc2)N3S(=O)(=O)c2ccc(C)cc2)cc1,/,i,/,i,29.5
COc1cccc(CN2C(=O)c3ccccc3Sc3ccc(C(=O)OCc4ccco4)cc32)c1,/,?,/,i,/
C=CCNC(=S)NNc1nc(Nc2ccccc2)nc(N2CCCCC2)n1,14.7%,i,4.1%,i,-63.1*
COc1cccc(NC(=O)c2cccc(N3C(=O)C4C5C=CC(C5)C4C3=O)c2)c1 (stereo not drawn),9.9%,i,?,i,-14.1
C/C(N)=C(/C#N)C(=O)COC(=O)c1cccc(O)c1,-31.1%,i,0.3%[1.84 µM],i,-54.1*
Oc1ccc(O)c(Cc2nc3ccccc3s2)c1,?,?,?,?,-54.6*
O=C(Nc1ccccc1Cl)c1ccccc1Cc1ccccc1,6.4%,i,-3.9%,i,-10.6
Cc1cc(C)c2c(N)c(S(=O)c3ccc(C(C)(C)C)cc3)sc2n1 (stereo not drawn),-6.0%,i,1.9%,i,-67.0*
COc1ccc2sc(-c3ccc(SC)cc3)c(/C=C/c3ccc(OC)c(OC)c3)c2c1,9.2µM*,i,16.5%,i,2.8
CCCC(C(=O)NC(C)(C)C)N(Cc1ccccc1Cl)C(=O)c1snc(C(N)=O)c1N (stereo not drawn),13µM*,?,?,i,34.1
Cc1cccc(NC(=O)c2nc[nH]c2C(=O)N[C@@H](Cc2ccccc2)C(=O)OC(C)(C)C)c1,3.66µM*,?,-8.4%,?,-57.7*
Cc1ccccc1-c1nnc(CN2CCN(c3cc(Cl)ccc3C)CC2)o1,/,?,/,i,/
CSC1=NCCN1S(=O)(=O)c1ccccc1,-7.3%,?,0.0%,i,-6.7
CC(=O)c1ccc(O)c(CC=C(C)C)c1O,-4.2%,i,13.3%,i,-2.0
COc1ccc(C(=O)C(/C=N/O)=N/Nc2ccc(F)cc2)cc1,-9.7%,i,-4.2%,i,37.8
CCOC(=O)c1c(C)c(C(=O)N2CCN(C(=O)c3ccco3)CC2)c(C)n1C,2.4%,i,-8.6%,i,-12.8
Cc1ccc(C)c(-c2cc(C(=O)NC3CC3)c3ccccc3n2)c1,9.3%,i,0.6%,i,13.7
CSc1ccccc1C(=O)NCc1ccccc1C,4.3%,i,2.6%,i,-12.4
O=S(=O)(Nc1cccc(C(F)(F)F)c1)c1ccc(NS(=O)(=O)c2ccc3c(c2)OCCO3)cc1,/,i,/,i,/
CN(Cc1nc(-c2ccncc2)no1)S(=O)(=O)c1ccc(Br)cc1,-4.7%,14.6µM*,-4.8%,i,11.3
CC(SC(C)C(=O)NN=Cc1cccc(Cl)c1)C(=O)NN=Cc1cccc(Cl)c1 (stereo not drawn),4.11µM*,?,9.2µM*,?,17.9
Cc1cc2c(cc1NC(=O)c1ccccc1C)n(C)c(=O)c(=O)n2C,/,i,/,i,/
CC(C)(C)c1ccc(NC(=O)N2CCCN(c3ccc([N+](=O)[O-])cn3)CC2)cc1,-12.6%,10.3µM*,2.2%,?,/
CCCOc1ccc(S(=O)(=O)Nc2ccccn2)c2ccccc12,-2.9%,?,1.3%,i,12.7
COc1ccccc1C(CNC(=O)c1cccc(S(=O)(=O)N2c3ccccc3CC2C)c1)N(C)C (stereo not drawn),?,i,204.9%,i,-53.9*
SMILES,MCF10A rereplic,KB-V1 MDR tox,SW480 rereplic,KB-3-1 cytotox,IL1B secr inh
O=C(COC(=O)c1ccccc1C(=O)c1ccc(Cl)c([N+](=O)[O-])c1)NC1CCCCCC1,2.59µM*,i,3.66µM*,?,-107.4*
CN(C)c1ccc(-c2ccnc3c2CC(C)(C(=O)Nc2ccc(Cl)c(C(F)(F)F)c2)O3)cc1 (stereo not drawn),/,?,/,16.4µM*,-20.3
O=C(C[C@@H]1C/C=C/CCCC(=O)O[C@H](c2ccccc2)CNC1=O)N[C@H](CO)Cc1ccccc1,-20.1%,i,0.3%,i,4.8
CCOc1cc(CNC2CCCC2)cc(Cl)c1OCc1ccccc1,?,?,?,?,-23.6
CCCCNC(=S)NC(=O)c1ccc([N+](=O)[O-])cc1,22.9%,i,-5.0%,i,-2.3
CC(C)[C@@H]1Cc2[nH]c(=O)[nH]c(=O)c2[C@H](C)O1,/,18.4µM*,/,?,-9.2
